FLuc counter = firefly luciferase modulation, counter-screen for miR-21 project; P08659; purified FLuc, Km substrates, luminescence inhibition; Potency, µM (titrated, usually from 57.5 µM), inactives show top-dose activity change, negative = inhibition, hits mostly inhibitors; hit rate 6.9% among 360,000; AID 588342;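 also: plate controls were vehicle for no effect and reference inhibitor for full effect; nearly all actives have a fitted effect of over 55% in size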
Target sequence (P08659 whole entry, looked up): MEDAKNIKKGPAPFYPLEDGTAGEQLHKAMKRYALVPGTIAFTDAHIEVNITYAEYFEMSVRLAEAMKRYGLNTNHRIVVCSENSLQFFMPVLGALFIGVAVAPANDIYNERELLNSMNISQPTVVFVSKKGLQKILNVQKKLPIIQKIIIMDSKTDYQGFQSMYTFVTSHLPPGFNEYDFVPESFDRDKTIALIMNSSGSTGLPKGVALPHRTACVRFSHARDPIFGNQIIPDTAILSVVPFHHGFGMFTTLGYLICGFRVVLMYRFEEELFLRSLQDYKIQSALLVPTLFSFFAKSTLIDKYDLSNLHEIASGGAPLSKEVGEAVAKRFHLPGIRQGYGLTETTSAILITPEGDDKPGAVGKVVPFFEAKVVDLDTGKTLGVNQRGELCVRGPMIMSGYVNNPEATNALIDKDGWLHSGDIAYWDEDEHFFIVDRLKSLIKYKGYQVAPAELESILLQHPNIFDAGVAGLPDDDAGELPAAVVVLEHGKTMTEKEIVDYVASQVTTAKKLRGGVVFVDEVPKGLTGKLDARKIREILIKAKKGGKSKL
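Biochemical qHTS of compounds, final roughly 60 µM downward over six points, against 10 nM purified firefly luciferase using Km concentrations of substrates (10 uM D-luciferin, 10 uM ATP) in Tris acetate pH 7.5 buffer; luminescence output.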
SMN2 splice up = SMN2 splice variant enhancement; HEK293 SMN2-luciferase splicing reporter, luminescence, 30-36 h; hit rate 2.8% among 210,000; Potency, µM (series often up to 46.1 µM), without a hit: at the top dose activity change, positive = activation, usual class: activators; also: % of control where 0% means no effect; nearly all actives have a fitted effect of over 55% in size
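HEK293 cells carry an SMN2 […]–luciferase reporter in which exon 7 inclusion puts luciferase in frame. Cells were plated 10-12 h before compound addition, then incubated 30-36 h at 37C. ONE-Glo luminescence was read; sodium butyrate at 4.5 mM final served as control.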
Rab9 prom act = activators of Rab9 promoter. Potency, µM (highest dose often 9.22 µM), inactives show at the highest dose activation, negative = inhibition, actives largely listed as activators. Huh7 Rab9 promoter-luciferase reporter, luminescence, 24 h. hit rate 2.8% among 320,000. AID 485297; also: % of control where 0% means no effect; nearly all actives have a fitted effect of over 60% in size
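Rab9 promoter-driven luciferase in stably transfected Huh7 cells; 1500 cells/well rested 2 h, exposed to compound in DMSO for 24 h at 37 °C, 5% CO2. Luminescence read 10 min after adding luciferase reagent at ambient temperature.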
NPC1 promoter act = activates the NPC1 promoter. Huh7 NPC1 promoter luciferase reporter, 24 h. Potency, µM (titrated, usually from 9.22 µM), for the others: top-dose activation, most hits filed as activators. hit rate 2.4% among 320,000; also: % of control where 0% means no effect; nearly all actives have a fitted effect of over 60% in size
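NPC1 promoter–luciferase Huh7 cells; 24 h compound; luminescence.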
ELG1 DNA repair = inhibitors of ELG1-dependent DNA repair in HEK293T cells | HEK293T ELG1-luciferase reporter, luminescence, 16 h; DNA damage induced by 5-fluorouridine | hit rate 2.3% among 330,000 | Potency, µM (titrated, usually from 46.1 µM), for the others: at the top dose activity change, negative = inhibition, hits mostly inhibitors; also: % is scaled to controls: 0 for no effect and ±100 for the full control effect; nearly all actives have a fitted effect of over 55% in size
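Step one: seed 2,000 cells per well. Step two: pin-transfer compound or DMSO alongside 5-fluorouridine. Step three: incubate 16 hr, 37 °C, 5% CO2. Step four: add ONE-Glo, wait 30 min, read luminescence.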
ELG1 genotoxic = induces genotoxicity in HEK293T cells with luciferase-tagged ELG1. HEK293T ELG1-luciferase reporter, luminescence, 16 h. Potency, µM (titrated, usually from 46 µM), inactives show at the top dose activity change, positive = activation, hits mostly activators. hit rate 1.3% among 330,000. AID 504466; also: % of control where 0% means no effect; nearly all actives have a fitted effect of over 60% in size
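DMSO vehicle served as control against compound-treated ELG1-luciferase HEK293T cells; exposure lasted 16 hr at 37 °C and 5% CO2, followed by ONE-Glo luminescence detection after 30 min.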
* marks the source's active call; other numbers are inactive results; ? = inconclusive; . = no result given; [ ] = another dose, or the depositor's remark. Shown are actives, neighbours in structure and some others; about 9.2% of the full set was active somewhere. Calls follow the shape of the dose curve; as a rule, active = well fitted curve in the direction sought with a large enough effect; inconclusive = small, poorly fitted or top-dose-only effect, or another doubt; inactive = no such curve, though single readings can be large; an effect the other way counts as inactive or inconclusive. Potency is read from the fitted curve at half-maximal effect.

SMILES	FLuc counter	SMN2 splice up	Rab9 prom act	NPC1 promoter act	ELG1 DNA repair	ELG1 genotoxic
NC(=O)c1ccsc1NC(=O)COc1ccccc1	12µM*	13µM*	3.2µM*	?	?	8.9µM*
CC1Sc2ccc(S(=O)(=O)CCC(=O)NC3CCCCC3C)cc2NC1=O (stereo not given)	-1%	.	-6%	-1%	0%	-6%
O=C(/C=C/Nc1ccc(Oc2ccccc2Cl)cc1)c1ccco1	3.4µM*	16µM*	2.2µM*	3.5µM*	?	?
COc1ccc(-c2cc(-c3ccccc3)no2)cc1	0.38µM*	.	0.4µM*	0.5µM*	?	?
Cc1ccc(NC(=O)c2cccnc2)cc1C	?	.	?	28%	?	?
Cc1nc2ccc(N=NC3=C(O)CC(C)(C)CC3=O)cc2s1	4.3µM*	?	2%	-2%	?	?
COc1ccc(-c2cc(C(=O)N3CCCC(C(F)(F)F)C3)c3ccccc3n2)cc1 (stereo not given)	6µM*	.	-7%	-1%	?	-6%
COC(=O)Nc1ccc(OCc2ccccc2)cc1	-1%[2.3 µM]	13µM*	2.8µM*	?	?	?
CC(=O)Nc1nnc(CSCc2ccccc2F)s1	-13%	.	20%	23%	?	10%
Cc1csc(NC(=O)c2c(-c3c(Cl)cccc3Cl)noc2C)n1	-1%	-16%	-2%	-2%	-19%	1%
CC(C)[C@H](O)CC[C@@H](C)C1CC[C@H]2C3CC=C4C[C@@H](O)CC[C@]4(C)C3CC[C@]12C (stereo not given in full)	.	-6%	.	.	.	.
O=C(NCSc1ccccc1)c1ccccc1	11µM*	.	1.4µM*	2.5µM*	?	?
CC(=O)N1CCN(c2ccc(NC(=O)c3ccc(Br)o3)cc2Cl)CC1	?	21%	20%	13%	?	-4%
Cc1ccc(CN2CCSc3ccc(C(=O)Nc4ccc(Cl)cc4)cc32)cc1	?	11µM*	.	.	.	.
CCOC(=O)N1CCC(NC(=O)c2cc(COc3ccccc3SC)on2)CC1	?	.	2%	9%	-3%	-9%
CCC(C)C(=O)Nc1nccs1 (stereo not given)	?	.	3%	9%	?	11%
Oc1ccc2ccccc2c1N=Nc1ccccn1	15µM*	-79%	-27%	?	?	1%
Cc1ccc(C(=O)Nc2cccc(C(=O)O)c2)cc1	0.15µM*	1µM*	?	?	?	?
COc1ccc2cc3c(N)c(C(=O)NCc4ccco4)sc3nc2c1	6µM*	13µM*	2µM*	?	?	15%
Cc1cnc(C(=O)Oc2ccc(-c3ccccc3)cc2)cn1	?	.	0%	0%	22%	6%
COc1cc(NC(=O)Nc2cccc3cccnc23)cc(OC)c1OC	19µM*	.	7%	-2%	-23%	6%
Cc1cc(C)n2nc(C(=O)NCCc3ccccc3)nc2n1	?	26%	22%	?	?	23µM*
CCN1CCN(Cc2ccc(NC(=O)c3cc(NC(=O)c4nccnc4N)cc(OC)c3)cc2C(F)(F)F)CC1	13µM*	.	-3%	0%	-17%	-6%
O=C(CSc1nnc2ccccn12)c1ccc(Cl)cc1	?	-8%	3.5µM*	23%	?	?
Cc1ccc(-c2cc(C(F)(F)F)n3nc(C(=O)NCC45CC6CC(CC(C6)C4)C5)cc3n2)cc1	-2%	.	.	.	.	.
SMILES	FLuc counter	SMN2 splice up	Rab9 prom act	NPC1 promoter act	ELG1 DNA repair	ELG1 genotoxic
CC(C)(C)c1ccc(-n2ncc3c2CCCC3NC(=O)c2cnccn2)cc1 (stereo not given)	24µM*	.	-14%	-15%	?	?
CCOc1ncccc1C(=O)NCc1ccccc1Cl	-1%	-2%	-3%	-2%	-2%	-1%
O=C(C=C1SCCS1)/C=C/c1ccco1	1.3µM*	13µM*	2.5µM*	0.71µM*	?	?
COc1ccc(-c2ccc(-c3noc(-c4ccccc4)n3)c(OC)n2)cc1	-18%	6%	2%	-3%	?	?
Cc1nc(C/C(=N\N)c2ccc(O)cc2O)cs1	1%	17%	0%	10%	-8%	3%
Cc1c(N=Cc2c(O)n(C)c(=O)c3ccccc23)c(=O)n(-c2ccccc2)n1C	0%	-7%	-2%	-4%	-12%	-3%
CCc1ccc(NC(=S)Nc2cccc(OC)c2)cc1	21µM*	7%	2%	-7%	?	6%
Cc1ccc(C(=O)Nc2cnc3sc(C)nn3c2=O)cc1	-6%[2.3 µM]	13µM*	?	?	?	?
Nc1ccc(C(=O)Oc2ccc([N+](=O)[O-])cc2)cc1	3.4µM*	.	14%	5%	?	?
Clc1ccc(-c2cn3ccccc3n2)cc1	0.67µM*	.	0.45µM*	0.71µM*	?	?
COc1cc(/C=N/NC(=O)c2cccc(NC(=O)c3ccccc3Cl)c2)ccc1O	15µM*	-7%	-5%	5%	?	-9%
CCN(CC)CCCn1c2c(c(SCC(=O)Nc3nccs3)nc1=O)CCC2	2%	.	-6%	1%	-12%	-6%
COC(=O)c1c(NC(=O)CN2CCC3(O)CCCCC3C2c2ccc(F)cc2)sc(C)c1C (stereo not given)	-1%	-14%	-5%	1%	-11%	-2%
CCCCCCCc1cc2c(cn1)=C(OC)C(C)(OC(C)=O)C(=O)C=2Cl (stereo not given)	.	5%	.	.	.	.
COc1ccccc1NC(=O)c1cc2n(n1)C(C(F)(F)F)CC(c1ccc3c(c1)OCO3)N2 (stereo not given)	5%	14%	-9%	-10%	16µM*	-6%
Cc1ccc(S(=O)(=O)Nc2ccc(C(=O)Nc3cc(C)on3)cc2)cc1	2%	3%	0%	-9%	-11%	-2%
CC(OC(=O)Cn1cnc2c1c(=O)n(C)c(=O)n2C)C(=O)NC1(C#N)CCCCC1 (stereo not given)	-2%	.	1%	-2%	14%	0%
Cc1cc2nc(-c3ccc(=O)[nH]c3)n(Cc3ccccc3)c2cc1C	15µM*	.	11%	-4%	?	?
CN(C)S(=O)(=O)c1ccc(Nc2ccc(-c3ccc4c(c3)OCCO4)nn2)cc1	6.7µM*	2%	9%	-5%	26%	3%
COc1ccc(/C=C/c2nc(C)c(-c3ccccc3)c(=O)[nH]2)cc1OC	4%	-1%	2%	-1%	-19%	0%
NC(=O)c1ccc(OCC2CCCO2)cc1 (stereo not given)	-3%	.	2%	-1%	12%	2%

High-throughput results deposited in PubChem BioAssay by National Center for Advancing Translational Sciences (NCATS).
